Among all 93,000 compounds or so, about 500 (0.54%) were called active. This is one part of a sample in which actives are shown more often than they occur.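 How the source made its calls: active means primary inhibition of 50% or more at 10 µM, then 40% or more on retest; inactive means the rest.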
Target: Integrin beta-2 (Homo sapiens) + Integrin alpha-M (Homo sapiens) (UniProt P05107+P11215)
Test: inhibitors of CD11b/CD18 adhesion to fibrinogen, primary screen, K562 cells, luminescence (AID 1497)
Conditions: ATPlite luminescence, at 10 µM, hits give high values, Mn2+ added to activate the integrin

Integrin beta-2 (Homo sapiens) + Integrin alpha-M (Homo sapiens), sequence (P05107 whole entry, looked up, other chains not shown): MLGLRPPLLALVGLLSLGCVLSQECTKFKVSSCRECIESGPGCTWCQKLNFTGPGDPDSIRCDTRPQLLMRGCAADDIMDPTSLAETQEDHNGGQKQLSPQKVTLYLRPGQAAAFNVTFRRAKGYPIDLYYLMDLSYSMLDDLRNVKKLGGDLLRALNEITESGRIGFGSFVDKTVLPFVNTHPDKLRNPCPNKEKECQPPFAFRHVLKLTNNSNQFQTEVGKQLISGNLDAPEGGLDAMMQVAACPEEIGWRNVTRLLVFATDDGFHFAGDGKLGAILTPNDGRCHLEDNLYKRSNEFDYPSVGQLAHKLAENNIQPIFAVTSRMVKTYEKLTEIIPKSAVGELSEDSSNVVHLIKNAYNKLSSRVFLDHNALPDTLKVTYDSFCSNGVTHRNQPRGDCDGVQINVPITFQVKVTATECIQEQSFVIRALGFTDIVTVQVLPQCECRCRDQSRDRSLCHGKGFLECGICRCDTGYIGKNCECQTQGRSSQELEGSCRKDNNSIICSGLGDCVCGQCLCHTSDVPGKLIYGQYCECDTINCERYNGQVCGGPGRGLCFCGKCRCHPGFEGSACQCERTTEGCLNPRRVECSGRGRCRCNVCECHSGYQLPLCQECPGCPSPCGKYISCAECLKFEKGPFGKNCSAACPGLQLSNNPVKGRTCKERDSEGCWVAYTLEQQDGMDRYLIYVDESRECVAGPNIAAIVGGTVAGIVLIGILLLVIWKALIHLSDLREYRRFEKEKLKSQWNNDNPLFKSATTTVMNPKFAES

Structure (SMILES) | inhibition
Cc1ccc(C)c(NC(=O)C(OC(=O)c2ccc(C)s2)c2ccccc2)c1 (stereo unspecified) | 16.7% (inactive)
N#C/C=C\Oc1ccc(Cl)cc1N | 51.7% (active)
CC1CCN(c2ccc(C(=O)NCc3ccc4c(c3)OCO4)cc2[N+](=O)[O-])CC1 | 6.9% (inactive)
CCOc1ccc(NC(=O)c2ccccc2NS(C)(=O)=O)cc1 | -19.4% (inactive)
CCN1CCCC1CNc1ncnc2c1[nH]c1ccc(F)cc12 (stereo unspecified) | -18.1% (inactive)
CCOC(=O)CSC1=C(C#N)C(c2ccco2)C(C(=O)OCc2ccccc2)=C(C)N1 (stereo unspecified) | 34.5% (inactive)
CCc1nc(C)cn1S(=O)(=O)c1cc(OC)c(C)cc1C | 51.2% (active)
Cc1ccccc1NC(=O)CSC1=NCCN1 | -19.9% (inactive)
O=C(Nc1ccccc1)c1cccnc1Nc1ccccc1 | -10.2% (inactive)
C/C(=N\NC(=O)CCn1nc(C)cc1C)C(C)(C)C | 1% (inactive)
Cc1c(Cl)cccc1NC(=O)CC1SC(=NCC2CCCO2)NC1=O (stereo unspecified) | 12.8% (inactive)
CCC(C(=O)OCC(=O)Nc1c(Cl)cc(Cl)cc1Cl)c1ccccc1 (stereo unspecified) | 14.9% (inactive)
O=C(CSc1nc2ccccc2c(=O)n1CCCO)N1CCc2ccccc21 | 21.1% (inactive)
O=c1oc2cc(O)ccc2cc1-c1ccc(F)cc1 | -2.5% (inactive)
CC(=C/c1ccccc1)/C=N/NC(=O)c1cc(C)oc1C | 4.2% (inactive)
C/C(=N\NC(=O)c1cc2c(s1)CCC(C)C2)c1cccnc1 (stereo unspecified) | 1.2% (inactive)
COc1ccc(NS(=O)(=O)c2ccc(NC(=S)NC(=O)/C=C/c3ccc(C)cc3)cc2)nn1 | -15% (inactive)
COc1cccc(-c2nc3cc(C)ccc3o2)c1 | 21% (inactive)
Cc1cc[n+](-c2[nH]c(=O)sc2/C=N/NC(=O)c2ccccc2[O-])cc1C | -4.4% (inactive)
Cc1[nH]c2ccccc2c1/C=N/NC(=O)CNC(=O)c1ccc2c(c1)OCO2 | -16% (inactive)
COc1ccc(C2Nc3ccccc3C(=O)N2c2ccc(F)cc2)cc1Cn1nnc2ccccc21 (stereo unspecified) | 12.2% (inactive)
CC(C)NC(=S)N1CCN(C(c2ccccc2)c2ccccc2)CC1 | -11.6% (inactive)
OC(COCC1COc2ccccc2O1)CN1CCN(c2ccc(F)cc2)CC1 (stereo unspecified) | -1.1% (inactive)
Cc1cc(N2CCN(Cc3ccc4c(c3)OCO4)CC2)n2ncnc2n1 | -10.2% (inactive)

Structure (SMILES) | inhibition
Cc1sc2ncnc(Sc3nc4ccccc4s3)c2c1C | -5.9% (inactive)
CCOc1cccc(C(=O)Nc2cccnc2)c1 | -2.2% (inactive)
COc1ccccc1CN(C)C(=O)C1(c2ccc(Cl)cc2)CC1 | 11.8% (inactive)
O=C(COC(=O)c1ccc(Cl)nc1)NCc1ccc2c(c1)OCO2 | 4.3% (inactive)
CCCc1c(C)nc2c(Br)cccc2c1Cl | 13.2% (inactive)
Cc1nc2ccccc2cc1O | 20.1% (inactive)
CCc1c(C)sc(NC(=O)c2ccc(Br)o2)c1C(=O)OC | 6.5% (inactive)
O=C(Cn1cnc2ccccc21)N/N=C/c1ccco1 | 10.1% (inactive)
O=C(NCCN1CCOCC1)c1cc(Sc2cccc(Cl)c2)nc2ccccc12 | 4.4% (inactive)
Cc1ccc2nc(SCc3cn4c(C)cc(C)nc4n3)[nH]c2c1 | -5.6% (inactive)
CCOc1cc(CNCc2ccccn2)ccc1OCC(=O)NC(C)(C)C | 7.5% (inactive)
COC(=O)c1ccc(NC(=O)c2ccccc2NS(=O)(=O)c2ccccc2)cc1 | 102% (active)
COc1ccc(Br)cc1CN(C)CC(=O)Nc1cc([N+](=O)[O-])ccc1OC | 33.8% (inactive)
Cc1cc(N2CCN(S(=O)(=O)c3ccc(C)c(C)c3)CC2)c2ccccc2n1 | 41.1% (inactive)
Cc1cccc(NC(=O)Cn2c(=O)n(Cc3ccccc3)c(=O)c3c(C)c(C)sc32)c1 | -17.5% (inactive)
COc1cc(OC)c(C(=O)OC(C)C(=O)Nc2cc(C(F)(F)F)ccc2Cl)cc1OC (stereo unspecified) | 26.7% (inactive)
Cc1cccc(CC(=O)N2CCN=C2SCc2ccc([N+](=O)[O-])cc2)c1 | -1.1% (inactive)
Cc1cc2ncn(CCCCOc3ccccc3)c2cc1C | 63.9% (active)
O=C(Oc1ccc([N+](=O)[O-])cc1)c1ccc(Cl)c(S(=O)(=O)N2CCCCC2)c1 | 8.6% (inactive)
O=C(CSc1ccc(C(F)(F)F)cc1[N+](=O)[O-])NCCOc1ccccc1 | -6% (inactive)
O=C(CN1CCN(c2ccccn2)CC1)N1CCc2ccccc21 | 5.5% (inactive)
Cc1c(NS(=O)(=O)c2ccc(NC3CCCC3)c([N+](=O)[O-])c2)c(=O)n(-c2ccccc2)n1C | 1% (inactive)
Cc1ccc(-c2nc(C)sc2CC(=O)OCC(=O)Nc2c(F)cccc2F)cc1 | 16.1% (inactive)
CSCC[C@H](NC(=O)OC(C)(C)C)C(=O)N/N=C/c1cc2ccc(C)cc2nc1Cl | 23.4% (inactive)

Structure (SMILES) | inhibition
Cc1ccc(-n2c(C)cc(C(=O)CSc3nnc4ccccn34)c2C)cc1 | 23.4% (inactive)
Fc1ccc2[nH]c3c(N4CCSCC4)ncnc3c2c1 | 81.7% (active)
Cc1cc(C)c(NC(=S)N2CCCC2C(=O)O)c(C)c1 (stereo unspecified) | -8.3% (inactive)
Cc1ccc(S(=O)(=O)Nc2nc3ccccc3nc2N2CCc3ccccc3C2)cc1 | 71.6% (inactive)
Cc1c(C(=O)OC(C)C)sc(NC(=O)c2cccnc2)c1C#N | 86% (active)
CCOc1ccc(NC(=O)COc2ccc(C(=O)NC3CCCc4ccccc43)cc2OC)cc1 (stereo unspecified) | 1.8% (inactive)
COc1ccc(C2c3c(C)nn(-c4ccccc4)c3NC(=O)N2c2ccccc2)cc1 (stereo unspecified) | 2.6% (inactive)
Cc1ccc2[nH]cc(CCNC(=O)c3ccc([N+](=O)[O-])cc3)c2c1 | -25.6% (inactive)
O=C(NNC(=S)Nc1ccc(Br)cc1Cl)c1ccco1 | 89.9% (active)
COc1ccc(Cn2c(=O)sc3ccccc32)cc1OC | 75.8% (active)
C/C(=N\NS(=O)(=O)c1ccc(Cl)cc1)c1ccc(NC(=O)c2ccco2)cc1 | -3.6% (inactive)
O=C(N/N=C/c1cccc([N+](=O)[O-])c1)C1CC(=O)N(c2ccc(Br)cc2)C1 (stereo unspecified) | -4.8% (inactive)
O=C(OCc1ccc(Br)cc1)c1cccc(-c2nnc(-c3ccccc3)o2)c1 | 6.5% (inactive)
O=C1NC(c2ccc(-c3ccccc3[N+](=O)[O-])o2)C(C(=O)c2ccc(Cl)cc2)C(O)(C(F)(F)F)N1 (stereo unspecified) | 13.3% (inactive)
CCCCCC(=O)Nc1ccc2oc(-c3ccncc3)nc2c1 | -1.9% (inactive)
COC(=O)c1c(C)oc2ccc(N(C(=O)Oc3ccccc3)S(=O)(=O)c3ccccc3)cc12 | 2.5% (inactive)
CCOC(=O)c1cc(NC(=O)c2cccnc2)cc(C(=O)OCC)c1 | -52.6% (inactive)
CCCCCCc1cc2cc(-c3nnc(-c4ccccc4)o3)c(=O)oc2cc1O | 94% (active)
CCOCCCNC(=O)C(=O)NCCCOCC | -3% (inactive)
CCOC(=O)c1sc(NC(=O)CSc2ncccn2)c(C#N)c1C | -4.4% (inactive)
Cc1nn(CCOc2ccccc2)c(=O)n1-c1ccccc1F | -0.4% (inactive)
COc1ccc(C(=O)Nc2ccccc2C(=O)N/N=C/c2ccc(O)c(OC)c2)cc1 | 106% (inactive)
O=C(Cc1coc2ccc3ccccc3c12)NCc1cccs1 | -3.3% (inactive)
Oc1c(Br)cccc1/C=N/Nc1c(F)c(F)c(F)c(F)c1F | 99.8% (inactive)

Structure (SMILES) | inhibition
Cc1csc(=Nc2ccccc2)n1CCO | -4.3% (inactive)
Cc1nc(CNS(=O)(=O)c2cccnc2)cs1 | -2.1% (inactive)
Cc1ccccc1C(CC(=O)c1cccs1)C(C#N)C#N (stereo unspecified) | -1.8% (inactive)
CC(=O)Nc1ccc(S(=O)(=O)Nc2nc(-c3ccc(C(C)(C)C)cc3)cs2)cc1 | 0.9% (inactive)
CCN(c1ccc(NC(=O)COC(=O)CCc2nc3ccccc3n2-c2ccccc2)cc1)C(C)C | 15.2% (inactive)
C=CCn1c(SCC(N)=O)nnc1-c1cc2c(s1)CCC(CC)C2 (stereo unspecified) | 18.8% (inactive)
Cc1c(Br)c([N+](=O)[O-])nn1CC(=O)Nc1sc2c(c1C(=O)OC(C)C)CCC(C)C2 (stereo unspecified) | -9.3% (inactive)
CC(=O)N1C(C)c2ccccc2C(C)(C)CC12CCCCC2 (stereo unspecified) | -35.8% (inactive)
O=S(=O)(Nc1ccc(Oc2ncccn2)c(Cl)c1)c1ccc(F)cc1 | -21.1% (inactive)
CC(=O)N1CCN(CC(=O)Nc2ccc(SC(F)F)cc2)CC1 | -3.7% (inactive)
CCOC(=O)CSC1=C(C#N)C(c2sccc2C)CC(=O)N1 (stereo unspecified) | 56.1% (active)
COc1ccc(C(=O)Nc2ccc(CN3CCOCC3)cc2)cc1 | -3.3% (inactive)
Fc1ccc2[nH]c3c(N4CCN(Cc5ccc6c(c5)OCO6)CC4)ncnc3c2c1 | 103% (active)
O=c1c(Cl)c(NCc2ccc(F)cc2Cl)cnn1C12CC3CC(CC(C3)C1)C2 | -4% (inactive)
CN1CCN(c2ccc(S(=O)(=O)Nc3ccccc3)cc2[N+](=O)[O-])CC1 | 31% (inactive)
COC(=O)c1ccccc1NC(=O)c1ccccc1NS(C)(=O)=O | -14.9% (inactive)
Cc1nnc(NC(=O)Nc2ccc(Cl)c(Cl)c2)s1 | 37% (inactive)
CC(C)C(=O)Nc1cccc(NC(=O)c2ccc([N+](=O)[O-])cc2Cl)c1 | -3.1% (inactive)
COc1ccc(CCNc2cc(C)nc3c(-c4ccc(Cl)cc4)c(C)nn23)cc1OC | 2.7% (inactive)
O=C(NC(Nc1nc2ccc([N+](=O)[O-])cc2s1)(C(F)(F)F)C(F)(F)F)c1ccccc1 | 93.8% (active)
Cc1cc(Br)ccc1SCC(=O)OCC(=O)NCc1ccc2c(c1)OCO2 | 10.7% (inactive)
CC(C)[C@H](NC(=O)c1ccc(F)cc1)C(=O)OCC(=O)NC(=O)c1cccn1C | -23.1% (inactive)
CCOC(=O)c1cc2ccccc2nc1C | -6.1% (inactive)
OCC(CO)(CO)NCc1ccc(-c2ccccc2)cc1 | 3.8% (inactive)

— PubChem BioAssay AID1497 (Sanford-Burnham Center for Chemical Genomics, 2009)
